Source: PubChem BioAssay (NCI)
This is part of a sample that, as a whole, favours compounds with a hit. Of some 83,000 tested, about 20% had one in any assay.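 Testing used 96-well plates and a 48-hour single-concentration exposure. Example: -40 means 40% of the starting cells died.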 Unmarked numbers belong to inactive results. Activity calls are given as the source filed them. Rule for the calls: active = growth percent below 10; inactive = the rest.

Each compound was assayed on HT29 colon (assay: NCI-60 one-dose screen, 48 h (100 = growth as untreated, 0 = no growth, -100 = all killed)). Conditions: 10 µM unless noted.

**Q.** How did the growth turn out when `CCOc1ccccc1CN1CCc2nc3cc(C(C)(C)C)[nH]n3c(=O)c2C1` was run?
**A.** The growth was 94.8%.

**Q.** For `COc1ccc2sc(N(Cc3cccnc3)C(=O)c3ccc(C#N)cc3)nc2c1`, which growth is on record?
**A.** The growth was 23.4%.

**Q.** With `COc1cc(/C=C2\CN(S(=O)(=O)c3ccccc3)C/C(=C\c3cc(CN4CCCC4)c(O)c(OC)c3)C2=O)cc(CN2CCCC2)c1O` as the compound, how does the growth read?
**A.** Its growth is -9.09% (active).

**Q.** With `Cc1c(C(=O)OCCO)cc(-c2ccc(Cl)cc2)n1-c1ccc(Cl)cc1Cl` as the compound, how does the growth read?
**A.** Its growth is 74.6%.

**Q.** How did the growth turn out when `CC(=O)n1cc(-c2c[nH]c3ccccc23)c(-c2ccc(Cl)cc2)n1` was run?
**A.** The growth was 95.9%.

**Q.** For `COc1cc(C=C2C(=O)N(C)C(=O)N(C)C2=O)cc(CN2CCCCC2)c1O`, which growth is on record?
**A.** The growth was 103%.

**Q.** Which growth does the source give for `O=C(CSc1nc2ccccc2c(=O)n1-c1ccccc1)Nc1ccc(C(=O)/C=C/c2ccc(Cl)cc2)cc1` here?
**A.** Its growth is 100%.

**Q.** With `CCCCN1CCN(c2ccc3nc(-c4ccc5nc(-c6ccc(OC)c(OC)c6)[nH]c5c4)[nH]c3c2)CC1` as the compound, how does the growth read?
**A.** Its growth is 5.94% (active).

**Q.** For `CC(C)(C)c1ccc(C2CC(=O)C3=C(C2)Nc2ccccc2N(C(=O)c2ccccc2Cl)C3c2ccc(F)cc2)cc1` (stereo unspecified), which growth is on record?
**A.** Its growth is -9.44% (active).

**Q.** Which growth does the source give for `CCOC(=O)c1sc(-c2ccc(OS(=O)(=O)c3ccc(Br)s3)c(C=O)c2)nc1C` here?
**A.** The growth was -17.9% (active).

**Q.** Which growth does the source give for `CC(=O)Nc1nc2c(s1)CCc1c-2cn(S(=O)(=O)c2ccccc2)c1-c1ccccc1` here?
**A.** The growth was 78.1%.

**Q.** For `Clc1ccc(Oc2ccc(Nc3ncnc4onc(-c5ccccc5)c34)cc2)c(Cl)c1`, which growth is on record?
**A.** Its growth is 84.2%.

**Q.** With `CCN1C(=O)N(CC)C2Nn3c(s/c(=C\c4ccccc4F)c3=O)=NC21` (stereo unspecified) as the compound, how does the growth read?
**A.** The growth was 17.4%.

**Q.** With `CCCCC1COc2cccc3c2N1C=C/C3=C\C(=O)N(C)c1ccccc1` (stereo unspecified) as the compound, how does the growth read?
**A.** The growth was 49.7%.

**Q.** How did the growth turn out when `COC(=O)/C(=C\c1c(-c2ccccc2)[nH]c2ccccc12)S(C)(=O)=O` was run?
**A.** The growth was 8.37% (active).

**Q.** For `COC(=O)c1c2c(c(C)[n+]([O-])c1C)C(=O)C=C(NCc1ccccc1)C2=O`, which growth is on record?
**A.** Its growth is 5.35% (active).

**Q.** Which growth does the source give for `c1ccc(CNc2nc(Nc3ccccc3)nc3ccccc23)cc1` here?
**A.** The growth was 54.5%.

**Q.** How did the growth turn out when `COc1ccc(/C=C/C(=O)c2c(C)nc3ccccc3c2/C=C/c2ccccc2)cc1O` was run?
**A.** Its growth is 71.6%.

**Q.** How did the growth turn out when `COc1ccc(OC)c(NC(=O)/C(C#N)=C/c2ccco2)c1` was run?
**A.** Its growth is 91.8%.

**Q.** How did the growth turn out when `COC(=O)/C(CCC=C(C)C)=C1\[C@@H](OC(C)=O)C[C@@]2(C)[C@H]1C[C@@H](O)[C@H]1[C@@]3(C)CC[C@H](NCCCNCCCCNCCCN)[C@@H](C)[C@@H]3CC[C@@]12C` was run?
**A.** The growth was 31.1%.

**Q.** How did the growth turn out when `O=C1c2cc(Br)ccc2Oc2cc([N+](=O)[O-])ccc2N1c1ccc(I)cc1F` was run?
**A.** Its growth is 99.6%.

**Q.** How did the growth turn out when `O=C(Nc1ccc(Br)cc1F)c1cc(I)ccc1O` was run?
**A.** The growth was 92.4%.

**Q.** For `COc1ccc(-c2cn3c(C(=O)Nc4ccccc4Cl)c(-c4ccccc4)c4c3n2CCCC4)cc1`, which growth is on record?
**A.** The growth was 26%.

**Q.** For `CSc1nc2c(c(=O)[nH]1)N=C1c3ccccc3C(=O)C1C(c1ccccc1)N2` (stereo unspecified), which growth is on record?
**A.** Its growth is 5.89% (active).

**Q.** With `O=c1[nH]nnc2c1ncn2C1OC(CO)C(O)C1O` (stereo unspecified) as the compound, how does the growth read?
**A.** Its growth is 50.4%.

**Q.** Which growth does the source give for `O=Cc1c(OCc2cnnn2CC(=O)Nc2ccc(Cl)cc2)ccc2ccccc12` here?
**A.** The growth was 107%.

**Q.** `O=C(c1nc2ccccc2[nH]1)C1[C@@H](c2cccc(O)c2)C2CC3CCCCC3N2[C@@]12C(=O)Nc1cc(Cl)ccc12` (stereo partly specified) was tested. Which growth did it give?
**A.** Its growth is 50.6%.

**Q.** How did the growth turn out when `Nc1nc(N)c2c(n1)NC1(C=C(O)c3ccccc31)C1=C(N2)c2ccccc2C1=O` (stereo unspecified) was run?
**A.** The growth was 125%.

**Q.** How did the growth turn out when `COc1ccc(/C(C#N)=C/c2nc3c(N4CCOCC4)nc(Cl)nc3n2C)cc1OC` was run?
**A.** The growth was 3.73% (active).

**Q.** For `COc1cccc2c1C=C1CCCCC3=Cc4c(OC)cccc4OC13O2`, which growth is on record?
**A.** The growth was 16.3%.

**Q.** `COc1ccc(/C=C/C(=O)c2ccc(Nc3nc(NCCO)nc(Nc4ccc(Cl)cc4)n3)cc2)cc1` was tested. Which growth did it give?
**A.** Its growth is 40%.

**Q.** For `O=NN(C(=O)NC1CCC(C(=O)O)CC1)C1CCC(C(=O)O)CC1` (stereo unspecified), which growth is on record?
**A.** The growth was 108%.

**Q.** For `CN1CCN(Cc2ccc(NC(=O)c3cncc(C#Cc4nc(N)nc5[nH]ncc45)c3)cc2C(F)(F)F)CC1`, which growth is on record?
**A.** Its growth is 55.3%.

**Q.** For `Nc1nc(-c2cnccn2)nn1-c1nc2ccccc2s1`, which growth is on record?
**A.** The growth was 99.7%.

**Q.** `CCOC(=O)c1cc2c(n1Cc1cc(OC)cc(OC)c1)-c1oncc1CCC2` was tested. Which growth did it give?
**A.** The growth was 6.58% (active).

**Q.** With `CCOC(=O)c1c(Cl)c2c(n1Cc1ccccc1)-c1oncc1CCC2` as the compound, how does the growth read?
**A.** Its growth is 25.8%.
